SNCA expr inh – reduces expression of the alpha-synuclein gene; HEK-293 SNCA-luciferase knock-in, luminescence, 24 h; Potency, µM (top dose mostly 57.2 µM), usual class: inhibitors; 0.17% of 140,000 active; AID 1671194; further: nearly all actives have a fitted effect of over 45% in size
SNCA viab count – counter-screen for SNCA expression inhibitors: cell viability; HEK-293-SNCA-luc viability, GF-AFC fluorescence, 24 h; Potency, µM (highest dose often 57.1 µM), most hits filed as cytotoxic; 0.12% of 150,000 active; AID 1671193; further: nearly all actives have a fitted effect of over 30% in size
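HEK-293-SNCA-luc cells (1500/well) plated 24 h, then exposed 24 h to a dilution series; GF-AFC added 30 min at 37C, fluorescence 405/540 nm; normalised to medium-only and DMSO wells, Hill fit.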
IP6K1 inhibitor – IP6K1 kinase inhibition; Q92551; IP6K1 kinase, ADP-Glo luminescence, 2 h; active compounds read low; activity change, % (series mostly up to about 58 µM); 0.81% of 140,000 active; AID 1645851; in the data active means activity change below about -25%
Target sequence (Q92551 whole entry, looked up): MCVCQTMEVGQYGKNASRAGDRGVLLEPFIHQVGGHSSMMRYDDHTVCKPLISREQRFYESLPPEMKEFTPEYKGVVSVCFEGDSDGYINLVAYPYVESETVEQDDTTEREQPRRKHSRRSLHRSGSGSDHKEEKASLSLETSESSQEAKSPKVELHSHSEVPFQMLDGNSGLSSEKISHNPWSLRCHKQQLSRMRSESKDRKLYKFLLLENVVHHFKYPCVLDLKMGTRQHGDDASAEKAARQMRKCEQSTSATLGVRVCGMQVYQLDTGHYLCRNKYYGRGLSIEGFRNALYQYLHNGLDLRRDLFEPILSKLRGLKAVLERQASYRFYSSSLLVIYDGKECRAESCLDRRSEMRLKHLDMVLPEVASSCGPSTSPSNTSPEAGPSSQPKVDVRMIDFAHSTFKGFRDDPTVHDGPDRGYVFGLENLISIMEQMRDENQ
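ADP-Glo luminescence measures ADP made by human IP6K1 during a 2 h RT reaction with ATP/IP6 (mix at 1.3 mM/130 uM); top library doses 57.5 and 19.1 uM final.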
KDM5B inhibitor – inhibitors of human KDM5B histone demethylase; KDM5B demethylase, FDH-coupled NADH fluorescence (FDH is formaldehyde dehydrogenase); Q9UGL1; 2.6% of 220,000 active; Potency, µM (top dose mostly 57.7 µM), hits mostly inhibitors; further: nearly all actives have a fitted effect of over 70% in size
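Here, H3K4me3 peptide (12.5 µM in substrate mix) is demethylated by KDM5BΔAP, 200 nM final, after 10 min compound exposure. Formaldehyde product is coupled through FDH (0.25 U/mL in mix) to NADH fluorescence; 30-min ΔRFU feeds dose-response curves.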
Hits are given with their value; . = inactive; ? = inconclusive; / = not tested or not shown. In the library only some 2.9% were active in any assay of this set; here they are far more common. Unless noted, the call rests on the fitted dose curve; in most records, active means well fitted curve in the direction sought with a large enough effect; inconclusive means small, poorly fitted or top-dose-only effect, or another doubt; inactive means no such curve, though single readings can be large; an effect the other way counts as inactive or inconclusive.

SMILES	SNCA expr inh	SNCA viab count	IP6K1 inhibitor	KDM5B inhibitor
N#Cc1cccc(-c2cn3c(n2)N(C(=O)c2ccccn2)CCC3)c1	.	.	.	18µM
Cc1nc(N2CCOCC2)cc(N2CCN(C(=O)c3cccc(C(F)(F)F)c3)CC2)n1	/	/	/	.
COc1ccc(OCC2(C)COc3ccc(C(=O)Nc4ccc(OC)nc4)cc3N2)cc1 (stereo not drawn)	?	?	.	40µM
COc1ccc(N2CCN(S(=O)(=O)CCNC(=O)Cc3ccc(-c4ccccc4)cc3)CC2)cc1	.	.	-27	.
COc1cc(CNC(=O)N2CCN(Cc3ccc(Br)s3)CC2)cc(OC)c1OC	/	/	/	.
CCc1nc2c(c(-c3ccc(O)cc3)n1)CN(Cc1cccc3ccccc13)CC2	.	.	.	.
O=C(Cn1ccn2nc(-c3ccc(F)cc3)c(CO)c2c1=O)Nc1ccc(Cl)cc1F	.	.	.	32µM
Cc1noc(C)c1-c1cc(-c2cccc(CO)c2)cn2cncc12	.	.	.	35.5µM
COc1cccc(-c2ncc3c(n2)OCCN(Cc2ccc(F)cc2F)C3=O)c1	.	.	.	35µM
Cc1ccc(C)c(-n2nnc(C(=O)NC(C)C)c2N)c1	/	/	/	.
C[C@@H](NC(=O)Nc1ccc(Cl)cc1)c1onc(-c2ccccc2)c1C(=O)O	.	.	.	.
OCC1CN(c2ncccn2)CC12CCN(Cc1cccnc1)CC2 (stereo not drawn)	.	.	.	?
COc1ccc(-c2nc3c(C)cccc3cc2CN2CCC[C@H]2CO)cc1OC	.	?	.	25µM
O=C(NCCc1ccncc1)c1ccc(-c2nnc3ccc(NC(=O)C4CCC4)cn23)cc1	.	.	.	28µM
CCc1c(C)nn(CC(=O)NC2CCCN(c3ncccn3)C2)c1C (stereo not drawn)	.	.	.	20µM
Cc1ccsc1C(=O)N1CCCn2cc(-c3cccc(C#N)c3)nc21	.	.	.	14µM
O=C1CN(C(=O)Cc2c[nH]c3ncc(-c4ccccc4)cc23)CCN1	.	.	.	40µM
COc1ccc(-c2noc([C@@H]3CCCN3C(=O)CCc3ccccc3)n2)cc1OC	.	.	.	28µM
COCCN1Cc2ccc(NCc3ccccc3)nc2C(C)(C(=O)N(C)CCOC)C1 (stereo not drawn)	.	.	.	35µM
COc1cc(-c2cc(OC)c3c(C)oc(C)c3c(=O)c2)ccc1OC(=O)c1ccc(C)cc1	.	.	.	?
CC1(C)C[C@H]2C=C(C=O)[C@]3(C(=O)O)C[C@]3(C)[C@H]2C1	/	.	.	/
CCCNC(=O)N1CC[C@@H](CC(=O)O)[C@@H](CC2=NCCc3ccc(OC)cc32)C1	.	.	.	40µM
COCCNC(=O)c1cc(C2CC2)nc2c1c(C1CCCNC1)nn2C (stereo not drawn)	?	.	.	89µM
CCCN(CC1CCOC1)C(=O)Nc1ccc(C)c(Cl)c1 (stereo not drawn)	.	.	.	.
CCNC(=O)N1Cc2[nH]cnc2C[C@H]1c1nc(-c2ccc(F)c(Cl)c2)no1	.	.	.	40µM
SMILES	SNCA expr inh	SNCA viab count	IP6K1 inhibitor	KDM5B inhibitor
CN1CCN(C(=O)C2CCCN(C3CCN(c4cc(C#N)ccn4)CC3)C2)CC1 (stereo not drawn)	?	.	.	28µM
Cc1cc(C(=O)N2CCCN(c3ccnc4ccnn34)CC2)ccc1Cl	.	.	.	/
CCc1ccc(N2CC(c3noc(-c4ccc5ncccc5c4)n3)CC2=O)cc1 (stereo not drawn)	.	.	.	32µM
Clc1cccc(Cl)c1CNc1n[nH]c(-c2ccco2)n1	/	/	/	.
O=C(Nc1cccc(C(F)(F)F)c1)c1nc2c(o1)CCN(Cc1ccc(F)cc1)CC2	.	.	.	40µM
COc1ccc(-c2ccc3ncc(Nc4ccccc4F)n3n2)cc1OC	.	.	.	.
CC(=O)Nc1ccc(NC(=O)Cn2c(C)cc3ccccc32)cc1	/	/	/	.
N#CC1CCN(C(=O)C2CCc3nnc(-c4ccc(Cl)cc4Cl)n32)CC1 (stereo not drawn)	.	.	.	.
Cc1ccc(-c2noc(CNC(=O)c3ccc(C(C)(C)C)cc3)n2)cc1	.	.	.	.
O=C(C1CC1)N1CCCN(c2nc3ncccc3o2)CC1	.	.	.	?
COc1cccc(NC(=O)NC[C@H]2O[C@H](Cc3cc(CN4CCOCC4)on3)CC[C@@H]2O)c1	.	.	.	.
FC(F)(F)c1ccc(-c2noc([C@@H]3Cc4nc[nH]c4CN3Cc3cc4ccccc4o3)n2)cc1	.	.	.	25µM
O=C1c2cc(N3CCOCC3)nc(-c3cccc(F)c3)c2CN1CC1CC1	.	.	.	35µM
CN(C)CCNC(=O)c1nc2nc(-c3ccccc3)c(-c3cccc(CO)c3)cc2n1C	.	.	.	10µM
O=C1CC(c2noc(-c3nccc4ccccc34)n2)CN1C1CCCCC1 (stereo not drawn)	.	.	.	22µM

High-throughput results as filed in PubChem.
